Among the data in PubChem BioAssay (NCI) are growth values, retold here.

Compounds without any hit were thinned out: in the full panel of roughly 83,000, 20% have a hit.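 Cell lines were cultured in 96-well plates, exposed to a single compound concentration, and assessed for percent growth 48 hours later.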 Unmarked numbers belong to inactive results. Activity calls are given as the source filed them. Rule for the calls: active = growth percent below 10; inactive = the rest.

The first experiment concerns MDA-MB-435 melanoma. Put plainly: NCI-60 one-dose screen, 48 h (100 = growth as untreated, 0 = no growth, -100 = all killed). To be noted: 10 µM.
Regarding `C/C(=C\c1cc(Cl)ccc1OCC(=O)O)[N+](=O)[O-]`, the growth was 105%.

On to `Cc1cc(Cc2cc(C)c(N)cc2N)c(N)cc1N`, for which the growth was 106%.

Consider `CC1Cc2ccccc2O1` (configuration not stated), for which the growth is 124%.

On to `Cc1cc(C)cc(NCCC#N)c1`, for which the growth is 111%.

In the case of `OCC(O)C(O)C(O)C(O)/C=N/O` (configuration not stated), the growth was 108%.

`O=c1cc(-c2ccccc2)[nH]c(=S)[nH]1`: the growth was 104%.

Take `Nc1nc(N)c(N=Nc2ccc(C(=O)O)cc2)c(N)n1`: the growth is 103%.

With `c1ccc(CN2COc3c(ccc4c3OCN(Cc3ccccc3)C4)C2)cc1`, the growth is 22.1%.

For the compound `CCOC(=O)C1=C(Nc2ccc(Br)cc2)C(=O)N(CC)C1`, the growth is 101%.

In the case of `CC(C)=CC(=O)OC(=O)C=C(C)C`, the growth was 107%.

`O=C(O)C(c1ccccc1)C(O)c1ccccc1` (configuration not stated): the growth is 105%.

Regarding `O=C(CN1CCNCC1)N1CCOCC1`, the growth is 109%.

Turning to `Nc1ccc(N)c([N+](=O)[O-])c1`, the growth is 109%.

With `CCOC(=O)c1coc(C(=O)OCC)c1C(=O)OCC`, the growth was 108%.

Turning to `COC(=O)/C=C/C(=O)NC(N)=O`, the growth was 99%.

Consider `O=[N+]([O-])c1ccc(N=Nc2ccccc2)cc1`, for which the growth was 110%.

A further experiment deals with SW-620 colon. The experiment is described as above. To be noted: 10 µM.
As for `COc1ccc(-c2cc3c(nn2)-c2ccccc2C3=O)cc1`, the growth was 4.15% (active).

Turning to `CCCCC(=O)c1ccc(OC)cc1`, the growth is 101%.

On to `N=c1c(C(=O)OCc2ccccc2)ncc(CCl)n1O`, for which the growth is 86.9%.

In the case of `CCOC(=O)c1ccc(Nc2sc(C(=O)c3cccc([N+](=O)[O-])c3)c(N)c2C#N)cc1`, the growth was 5.69% (active).

Turning to `COC(=O)c1ccccc1N(C)C`, the growth is 107%.

Take `CC1(C(=O)O)NC(C(=O)O)Cc2c1[nH]c1ccccc21` (configuration not stated): the growth was 97.8%.

Consider `NCCC(=O)c1ccc(Cl)cc1`, for which the growth was 102%.

Take `CC(=O)/C(Cc1ccccc1)=N/O`: the growth is 98.4%.

Regarding `Cc1cccc(CO)c1`, the growth was 103%.

On to `CC1(C)/C(=C\CO)C2CCC1C2` (configuration not stated), for which the growth is 106%.

For the compound `CC1C(=O)c2ccccc2CC1C(=O)O` (configuration not stated), the growth was 115%.

As to `CC12CC3CC1C(C(=O)O2)C3C(=O)O` (configuration not stated), the growth was 102%.

For `CC(C)CCOC(=O)c1ccccc1`, the growth is 108%.

For `O=C1C[C@H](c2ccccc2)[C@H](c2ccccc2)C1`, the growth was 109%.

For the compound `O=c1cc(-c2ccccc2)oc2c1ccc1ccccc12`, the growth was 99.2%.

As for `O=C(CCl)N1CCN(C/C=C/c2ccccc2)CC1`, the growth was 90.3%.

Consider `COC(=O)c1cccnc1`, for which the growth was 97.4%.

With `CC(=O)NCc1cc(C)c(C)cc1C`, the growth is 107%.

Take `C#CCSc1nnnn1-c1ccc(Br)c(C)c1`: the growth was 99.9%.

As to `C=CCNC(=O)c1ccc(OC)cc1`, the growth was 126%.

With `O=C1Cc2ccccc2C(=O)O1`, the growth was 105%.

On to `Cc1ccccc1C1N=C2Oc3ccccc3C=C2C(=O)N1` (configuration not stated), for which the growth was 40%.

In the case of `C/C(=C\c1cc(Cl)ccc1OCC(=O)O)[N+](=O)[O-]`, the growth is 114%.

With `Cc1cc(Cc2cc(C)c(N)cc2N)c(N)cc1N`, the growth was 90.8%.

`CC1Cc2ccccc2O1` (configuration not stated): the growth is 111%.

For the compound `Cc1cc(C)cc(NCCC#N)c1`, the growth is 102%.

`OCC(O)C(O)C(O)C(O)/C=N/O` (configuration not stated): the growth is 99.6%.

Take `O=c1cc(-c2ccccc2)[nH]c(=S)[nH]1`: the growth is 104%.

For the compound `Nc1nc(N)c(N=Nc2ccc(C(=O)O)cc2)c(N)n1`, the growth is 90.8%.

As for `c1ccc(CN2COc3c(ccc4c3OCN(Cc3ccccc3)C4)C2)cc1`, the growth was 29.8%.

For `CCOC(=O)C1=C(Nc2ccc(Br)cc2)C(=O)N(CC)C1`, the growth was 100%.

For `CC(C)=CC(=O)OC(=O)C=C(C)C`, the growth is 110%.

For the compound `O=C(O)C(c1ccccc1)C(O)c1ccccc1` (configuration not stated), the growth is 106%.

For the compound `O=C(CN1CCNCC1)N1CCOCC1`, the growth is 108%.

For `Nc1ccc(N)c([N+](=O)[O-])c1`, the growth was 97.7%.

In the case of `CCOC(=O)c1coc(C(=O)OCC)c1C(=O)OCC`, the growth was 113%.

With `COC(=O)/C=C/C(=O)NC(N)=O`, the growth is 103%.

Turning to `O=[N+]([O-])c1ccc(N=Nc2ccccc2)cc1`, the growth is 115%.

The next experiment concerns MCF7 breast. The description is as above. As to conditions: 10 µM unless noted.
On to `COc1ccc(-c2cc3c(nn2)-c2ccccc2C3=O)cc1`, for which the growth is 16.2%.

Consider `CCCCC(=O)c1ccc(OC)cc1`, for which the growth was 97.6%.

Regarding `N=c1c(C(=O)OCc2ccccc2)ncc(CCl)n1O`, the growth is 91.9%.

On to `CCOC(=O)c1ccc(Nc2sc(C(=O)c3cccc([N+](=O)[O-])c3)c(N)c2C#N)cc1`, for which the growth is 7.42% (active).

Consider `COC(=O)c1ccccc1N(C)C`, for which the growth was 97.1%.

Turning to `CC1(C(=O)O)NC(C(=O)O)Cc2c1[nH]c1ccccc21` (configuration not stated), the growth was 98%.

As to `NCCC(=O)c1ccc(Cl)cc1`, the growth is 110%.

On to `CC(=O)/C(Cc1ccccc1)=N/O`, for which the growth was 94.5%.

With `Cc1cccc(CO)c1`, the growth was 96.6%.

For the compound `CC1(C)/C(=C\CO)C2CCC1C2` (configuration not stated), the growth is 104%.

Consider `CC1C(=O)c2ccccc2CC1C(=O)O` (configuration not stated), for which the growth is 99.3%.

Regarding `CC12CC3CC1C(C(=O)O2)C3C(=O)O` (configuration not stated), the growth was 108%.

Regarding `CC(C)CCOC(=O)c1ccccc1`, the growth was 99.7%.

For the compound `O=C1C[C@H](c2ccccc2)[C@H](c2ccccc2)C1`, the growth is 99.1%.

Regarding `O=c1cc(-c2ccccc2)oc2c1ccc1ccccc12`, the growth is 67.3%.

With `O=C(CCl)N1CCN(C/C=C/c2ccccc2)CC1`, the growth was 62.1%.

Consider `COC(=O)c1cccnc1`, for which the growth was 96.4%.

`CC(=O)NCc1cc(C)c(C)cc1C`: the growth is 97.4%.

On to `C#CCSc1nnnn1-c1ccc(Br)c(C)c1`, for which the growth was 82.4%.

As to `C=CCNC(=O)c1ccc(OC)cc1`, the growth was 95.2%.

Take `O=C1Cc2ccccc2C(=O)O1`: the growth is 102%.

With `Cc1ccccc1C1N=C2Oc3ccccc3C=C2C(=O)N1` (configuration not stated), the growth is 20.8%.

Regarding `C/C(=C\c1cc(Cl)ccc1OCC(=O)O)[N+](=O)[O-]`, the growth is 90.4%.

Consider `Cc1cc(Cc2cc(C)c(N)cc2N)c(N)cc1N`, for which the growth was 88.6%.

With `CC1Cc2ccccc2O1` (configuration not stated), the growth was 99.6%.

`Cc1cc(C)cc(NCCC#N)c1`: the growth was 101%.

As for `OCC(O)C(O)C(O)C(O)/C=N/O` (configuration not stated), the growth is 96.3%.

Consider `O=c1cc(-c2ccccc2)[nH]c(=S)[nH]1`, for which the growth was 95.3%.

On to `Nc1nc(N)c(N=Nc2ccc(C(=O)O)cc2)c(N)n1`, for which the growth was 104%.

As to `c1ccc(CN2COc3c(ccc4c3OCN(Cc3ccccc3)C4)C2)cc1`, the growth is 28.5%.

As to `CCOC(=O)C1=C(Nc2ccc(Br)cc2)C(=O)N(CC)C1`, the growth is 105%.

On to `CC(C)=CC(=O)OC(=O)C=C(C)C`, for which the growth was 94.7%.

Regarding `O=C(O)C(c1ccccc1)C(O)c1ccccc1` (configuration not stated), the growth was 95.3%.

For `O=C(CN1CCNCC1)N1CCOCC1`, the growth was 97.8%.

As for `Nc1ccc(N)c([N+](=O)[O-])c1`, the growth was 101%.

As for `CCOC(=O)c1coc(C(=O)OCC)c1C(=O)OCC`, the growth is 113%.

Consider `COC(=O)/C=C/C(=O)NC(N)=O`, for which the growth is 94.8%.

For `O=[N+]([O-])c1ccc(N=Nc2ccccc2)cc1`, the growth was 109%.
